Measured values from PubChem BioAssay.
Where “and” joins values, the source holds several entries; their conditions need not be identical. Equal values may be shown once. Calls of active or inactive are those of the source.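 Rule for the calls, unless noted: active = normalized viability below 100% at a tested concentration; inactive = the rest.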

Legend:
[1] = stimulators of nuclear beta-catenin in C2C12, primary screen, imaging, WNT3A-conditioned medium, mouse C2C12, NPC library (AID 1117326; in the data active = nuclear beta-catenin stimulation mostly above about 4.2%, no sharp cut-off; inactive = mostly below about 10%); settings: stronger effect = higher value
[2] = stimulators of insulin release from INS-1E, primary screen, cell-based, 5 mM glucose, NPC library (AID 1117329;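 active = compound raises insulin release from rat beta cells at 5 mM glucose, no numeric limit stated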); settings: rat INS-1E insulin secretion, at 10 µM, stronger effect = higher value
[3] = growth inhibition of GSK3B-pretreated HCT116 cells – cell-based, CellTiter-Glo, 0.2 to 20 µM (AID 1117336;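 active = compounds lowering colon cancer cell viability after pretreatment blocking the GSK3B kinase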); settings: HCT116 viability after GSK3B inhibitor, at 20 µM, stronger effect = higher value
[4] = inhibition of endothelial tube formation, primary screen, imaging, VEGF stimulated, CD31 staining, tube area, NPC library (AID 1117340;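 active = compound that reduces growth-factor-driven endothelial tube area in a mixed cell culture, no cutoff stated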); settings: VEGF-stimulated ADSC/ECFC co-culture, at 10 µM, stronger effect = higher value
[5] = glucagon-like peptide 1 release enhancers, primary assay, NCI-H716 cell line, NPC library (AID 1117341;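 active = compound raises GLP1 secretion from the human gut endocrine cells, with no numeric limit stated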); settings: NCI-H716 cells, at 10 µM, stronger effect = higher value
[6] = HCT116 colon cancer cell growth inhibition, primary screen, CellTiter-Glo luminescence, NPC library (AID 1117342;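 active = compounds that lower survival of HCT116 colon cancer cells in the luminescence readout, no numeric limit stated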); settings: at 20 µM (top of the series)
[7] = CellTiter-Glo luminescent readout of SW480 viability loss, NPC library primary (AID 1117343;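 active = compounds that lower viability of the colon cancer cells in the luminescence readout, with no numeric limit stated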); settings: CellTiter-Glo luminescence; at 20 µM (top of the series)
[8] = decreased DLD-1 cellular survival, CellTiter-Glo luminescent readout, NPC compound collection, primary HTS (AID 1117346;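 active = compounds that lower survival of DLD-1 colon cancer cells in the luminescence readout, no cutoff given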); settings: DLD-1 viability, CellTiter-Glo luminescence; at 20 µM (top of the series)
[9] = target: 6-phosphogluconate dehydrogenase, decarboxylating (Homo sapiens) (UniProt P52209); test: 6PGD enzyme inhibitors, primary screen, biochemical, human, recombinant enzyme, NADPH absorbance (AID 1159550;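 active = at least 20% inhibition of 6-phosphogluconate dehydrogenase activity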); settings: recombinant 6PGD, NADPH absorbance 341 nm; at 10 µM; stronger effect = higher value
[10] = modulation of C. elegans fzo-1 (AID 1259413; call rule not given here;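 note: fzo-1 mutant C. elegans worms in liquid wells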); settings: C. elegans fzo-1 modulator screen, mean read-out; stronger effect = higher value
[11] = differential killing of epithelial or mesenchymal cells, primary screen, imaging, PC-3E GFP, TEM4-18 mCherry, co-culture (AID 1345086;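 active = compounds killing one labelled cell type while sparing the other, by normalised counts and ratio limits, not self-fluorescent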;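 for all read-outs here: cells exposed to compound for 72 h before imaging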;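 for red/green cell ratio (normalised): normalised mesenchymal count divided by normalised epithelial count so high means epithelial killing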); settings: imaging cell counts, at 1 µM; for red/green cell ratio (normalised): actives lie on both sides, counts scaled to control wells, 1 = unselective
[12] = sensitizers of A549 cells to miR-34 induction, primary screen, imaging, A549 dox-inducible miR-34, nuclei and caspase counts (AID 1347080;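 active = compounds whose cell count with miR-34 switched on is under 0.7 times the count with it off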); settings: A549 miR-34 inducible, Hoechst nuclei count, 48 h
[13] = survival rescue of mitochondrial mutant cells in low glucose, primary screen, MELAS cybrids, Rieske KO mouse fibroblasts, CellTiter-Glo (AID 1508586;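 active = mean z-score across replicates of 1.96 or higher in either the MELAS or the Rieske mutant cell line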;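 note: z relative to plate mean and SD of compound and empty wells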)
[14] = target: NAD(+) hydrolase SARM1 (Homo sapiens) (UniProt Q6SZW1); test: SARM1 TIR NADase inhibitors, cell lysate, NAD-Glo luminescence (AID 1508614;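 active = compound whose remaining NAD level is above about 45 nM, limit read from the data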;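 note: higher remaining NAD means stronger inhibition of SARM1 NADase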); settings: SAM-TIR HEK293T lysate NADase, at 1 µM, stronger effect = higher value
[15] = target: Mitogen-activated protein kinase 7 (Homo sapiens) (UniProt Q13164); test: ERK5 transactivation activators in reporter cells, primary screen, cell-based, HTS (AID 1508626;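 active = luciferase signal above three times the same-plate solvent-only control wells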;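 note: luciferase driven by Gal4-ERK5 fusion binding five Gal4 sites before minimal TATA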); settings: HeLa Gal4-ERK5 transactivation, 18 h, at 5 µM, stronger effect = higher value
[16] = tested on: F380Y; test: modulators of BK channel variants, profiling panel, selectivity assay, cell-based, U2OS BacMam, thallium flux, beta subunits (AID 1259406;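 active = thallium flux through the channel raised or lowered by more than 3 SD from vehicle-only wells, actives on both sides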;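 note: initial slope of Thallos dye fluorescence rise after thallium is added; log ratio against the mean of 0.3% DMSO vehicle wells on the same plate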); settings: at 30 µM
[17] = tested on: F380Y/beta1; test: as above; settings: at 30 µM
[18] = tested on: F380Y/beta2Delta; test: as above; settings: at 30 µM
[19] = ovarian cancer cell viability with rucaparib, profiling panel, oncology-focused library, rucaparib conditional (AID 1508598); settings: patient-derived ovarian cancer cells, CellTiter-Glo viability, 144 h, stronger effect = lower value
[20] = ICB984 medulloblastoma cell growth inhibition, synergistic combos for chromothripsis tumors, cisplatin or BGB combos (AID 1671451; call rule not given here;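 note: cells exposed for 96 hours before readout; 0% = vehicle DMSO and 100% = killing by high DMSO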); settings: ICB984 medulloblastoma cells, drug combinations, stronger effect = higher value
[21] = measured here: epithelial PC-3E GFP cell survival
[22] = measured here: mesenchymal TEM4-18 mCherry cell survival
[23] = stronger effect = lower value, cell number ratio, induced over uninduced
[24] = measured here: relative caspase fold change +Dox/-Dox
[25] = measured here: total cells with miR-34 induction, stronger effect = lower value
[26] = measured here: total cells without miR-34 induction
[27] = MELAS cybrid survival, CellTiter-Glo 48 h, stronger effect = higher value
[28] = Rieske KO mouse fibroblast survival, CellTiter-Glo 72 h

NAD(+) hydrolase SARM1 (Homo sapiens), sequence (Q6SZW1 whole entry, looked up, the tested form may be a part): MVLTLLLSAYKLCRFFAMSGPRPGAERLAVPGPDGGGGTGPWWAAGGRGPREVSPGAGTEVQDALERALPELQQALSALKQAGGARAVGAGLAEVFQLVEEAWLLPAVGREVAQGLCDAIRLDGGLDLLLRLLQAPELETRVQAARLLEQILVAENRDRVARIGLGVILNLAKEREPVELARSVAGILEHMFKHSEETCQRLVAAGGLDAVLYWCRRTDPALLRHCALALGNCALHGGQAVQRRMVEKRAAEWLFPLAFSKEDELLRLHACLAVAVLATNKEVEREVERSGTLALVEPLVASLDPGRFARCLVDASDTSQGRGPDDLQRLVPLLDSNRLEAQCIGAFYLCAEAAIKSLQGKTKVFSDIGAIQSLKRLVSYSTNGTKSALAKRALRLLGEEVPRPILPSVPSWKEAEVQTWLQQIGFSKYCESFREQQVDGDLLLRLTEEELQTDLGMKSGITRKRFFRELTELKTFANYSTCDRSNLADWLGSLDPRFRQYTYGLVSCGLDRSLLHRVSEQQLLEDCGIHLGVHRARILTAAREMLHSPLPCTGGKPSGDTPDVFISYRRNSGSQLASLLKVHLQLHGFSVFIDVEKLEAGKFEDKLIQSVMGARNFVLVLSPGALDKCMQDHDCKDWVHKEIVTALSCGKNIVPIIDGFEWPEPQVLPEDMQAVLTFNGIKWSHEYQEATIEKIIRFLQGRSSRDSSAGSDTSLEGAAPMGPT
Mitogen-activated protein kinase 7 (Homo sapiens), sequence (Q13164 whole entry, looked up, the tested form may be a part): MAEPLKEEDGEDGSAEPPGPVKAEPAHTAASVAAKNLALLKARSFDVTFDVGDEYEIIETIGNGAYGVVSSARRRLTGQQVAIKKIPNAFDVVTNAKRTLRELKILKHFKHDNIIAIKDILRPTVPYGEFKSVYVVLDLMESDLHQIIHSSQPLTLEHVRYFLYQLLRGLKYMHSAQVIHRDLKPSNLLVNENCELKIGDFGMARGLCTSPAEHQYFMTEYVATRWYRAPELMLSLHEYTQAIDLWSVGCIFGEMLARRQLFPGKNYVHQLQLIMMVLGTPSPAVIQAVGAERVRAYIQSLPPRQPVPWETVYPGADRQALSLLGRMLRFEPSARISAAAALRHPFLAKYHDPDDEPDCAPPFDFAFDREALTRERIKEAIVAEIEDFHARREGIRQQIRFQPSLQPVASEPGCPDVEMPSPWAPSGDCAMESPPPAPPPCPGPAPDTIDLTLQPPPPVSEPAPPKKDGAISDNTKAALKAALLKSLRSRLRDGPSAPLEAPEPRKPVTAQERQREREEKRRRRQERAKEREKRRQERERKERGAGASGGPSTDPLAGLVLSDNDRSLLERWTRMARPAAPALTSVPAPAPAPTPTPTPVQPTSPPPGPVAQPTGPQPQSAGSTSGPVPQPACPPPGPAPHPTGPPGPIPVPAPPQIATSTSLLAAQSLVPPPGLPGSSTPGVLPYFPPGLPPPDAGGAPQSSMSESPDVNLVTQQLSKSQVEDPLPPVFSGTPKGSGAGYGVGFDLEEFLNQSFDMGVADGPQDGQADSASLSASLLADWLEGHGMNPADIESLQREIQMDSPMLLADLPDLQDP
6-phosphogluconate dehydrogenase, decarboxylating (Homo sapiens), sequence (P52209 whole entry, looked up): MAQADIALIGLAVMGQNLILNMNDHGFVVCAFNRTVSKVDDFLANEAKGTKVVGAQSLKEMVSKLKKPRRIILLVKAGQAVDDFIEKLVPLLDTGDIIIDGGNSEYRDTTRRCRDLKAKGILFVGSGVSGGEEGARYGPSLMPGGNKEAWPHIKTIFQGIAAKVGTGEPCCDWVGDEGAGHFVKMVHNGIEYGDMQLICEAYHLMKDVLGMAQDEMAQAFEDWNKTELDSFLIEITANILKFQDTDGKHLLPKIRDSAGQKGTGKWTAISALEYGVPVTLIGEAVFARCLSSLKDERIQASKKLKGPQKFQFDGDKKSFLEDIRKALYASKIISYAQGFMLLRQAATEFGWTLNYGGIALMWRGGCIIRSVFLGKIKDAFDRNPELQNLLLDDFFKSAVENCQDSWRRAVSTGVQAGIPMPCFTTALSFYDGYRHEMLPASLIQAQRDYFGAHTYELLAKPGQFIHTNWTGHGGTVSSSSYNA

O=C1C(CCS(=O)c2ccccc2)C(=O)N(c2ccccc2)N1c1ccccc1 (stereo not drawn)
1.24: normalised cell number [11, 22]
0%: nuclear beta-catenin stimulation ([1]; stimulation, at 2 µM)
11300 and 8200 and 12500: cell count [12, 26]
0.93: normalised cell number [11, 21]
inactive: nuclear beta-catenin stimulation ([1]; at 10 µM) 0.9% | insulin secretion stimulation [2] 2.6% | viability decrease [3] -21% | tube area decrease [4] 1% | GLP1 secretion stimulation [5] -0.7% | inhibition of viability [6] -1.5% | viability decrease (inhibition) [7] 15.3% | viability decrease (inhibition) [8] -15.6% | inhibition [9] -6.96% | mean signal [10] 224 | red/green cell ratio (normalised) [11] 1.33 | fold change [12, 23] 1.01 and 1 and 0.826 | z-score [13, 27] 0.278 | remaining NAD [14] 10 nM | luciferase signal [15] 104 AU | log fold change Tl+ flux [16] -0.0134 | log fold change Tl+ flux [17] 0.0248 | log fold change Tl+ flux [18] 0.0447
1.95 and 1.38 and 4.04: fold change [12, 24]
11300 and 8240 and 10300: cell count [12, 25]
0.23: z-score [13, 28]

Cc1cn([C@H]2C[C@H](N=[N+]=[N-])[C@@H](CO)O2)c(=O)[nH]c1=O
0.0413 and -0.28: z-score [13, 28]
1.09: normalised cell number [11, 22]
1.3%: nuclear beta-catenin stimulation ([1]; stimulation, at 2 µM)
inactive: nuclear beta-catenin stimulation ([1]; at 10 µM) 1.2% | insulin secretion stimulation [2] -1.7% | viability decrease [3] 4.9% | tube area decrease [4] 18.1% | GLP1 secretion stimulation [5] -0.1% | inhibition of viability [6] 2.4% | viability decrease (inhibition) [7] -5.4% | viability decrease (inhibition) [8] -4.95% | inhibition [9] 13.6% | mean signal [10] 236 | red/green cell ratio (normalised) [11] 1.03 | z-score [13, 27] 1.37 and 1.42 | remaining NAD [14] 10 nM | luciferase signal [15] 44 AU | log fold change Tl+ flux [16] -0.00123 | log fold change Tl+ flux [17] 0.0379 | log fold change Tl+ flux [18] 0.00186
1.06: normalised cell number [11, 21]

COC(=O)Nc1nc2ccc(C(=O)c3ccccc3)cc2[nH]1
0.29: normalised cell number [11, 22]
42.2%: nuclear beta-catenin stimulation ([1]; stimulation, at 2 µM)
0.23: normalised cell number [11, 21]
active: nuclear beta-catenin stimulation ([1]; at 10 µM) 78.6% | tube area decrease [4] 102% | inhibition of viability [6] 56.4% | viability decrease (inhibition) [7] 27.7% | viability decrease (inhibition) [8] 51.5%
0.0815 and 0.438 and 0.923: z-score [13, 28]
inactive: insulin secretion stimulation [2] -0.3% | viability decrease [3] 10.7% | GLP1 secretion stimulation [5] 2.2% | inhibition [9] 0.811% | mean signal [10] 274 | red/green cell ratio (normalised) [11] 1.27 | z-score [13, 27] 0.18 and -0.728 and -2.21 | remaining NAD [14] 10 nM | luciferase signal [15] 28 AU | log fold change Tl+ flux [16] -0.0365 | log fold change Tl+ flux [17] 0.0198 | log fold change Tl+ flux [18] -0.00923

CCCCCCNC(=O)n1cc(F)c(=O)[nH]c1=O
0.75: normalised cell number [11, 22]
active: nuclear beta-catenin stimulation ([1]; at 10 µM) 41.7% | viability decrease [3] 65.6% | tube area decrease [4] 68.7% | viability decrease (inhibition) [7] 83.7% | viability ([19]; at 1.25 µM, OCI-P5x cells, with rucaparib 20 µM, 100% = cells with rucaparib alone) 95.1% | viability ([19]; at 5 µM, OCI-P5x cells, with rucaparib 20 µM, 100% = cells with rucaparib alone) 76.9% | viability ([19]; at 5 µM, OCI-P5x cells, without rucaparib) 77.9%
9.5%: nuclear beta-catenin stimulation ([1]; stimulation, at 2 µM)
1.38 and 0.815: fold change [12, 24]
3390 and 2360: cell count [12, 25]
-17.4% and -9.29%: inhibition ([20]; BGB IC20 combo, at 0.005 µM)
-22.5% and -2.82%: inhibition ([20]; BGB IC40 combo, at 0.005 µM)
3110 and 2180: cell count [12, 26]
0.88: normalised cell number [11, 21]
-50% and -4.83%: inhibition ([20]; cisplatin combo, at 0.5 µM)
-29.3% and 7.79%: inhibition ([20]; BGB IC40 combo, at 0.05 µM)
-33.9% and 7.79%: inhibition ([20]; cisplatin combo, at 0.05 µM)
-43.5% and -25.3%: inhibition ([20]; cisplatin combo, at 5 µM)
0.677 and -3.1: z-score [13, 28]
inactive: insulin secretion stimulation [2] 0.3% | GLP1 secretion stimulation [5] -0.8% | inhibition of viability [6] 42% | viability decrease (inhibition) [8] 30.3% | inhibition [9] 1.06% | mean signal [10] 292 | red/green cell ratio (normalised) [11] 0.85 | fold change [12, 23] 1.09 and 1.08 | z-score [13, 27] -0.365 and -0.769 | viability ([19]; at 0.000305 µM, OCI-C5x cells, with rucaparib 10 µM, 100% = cells with rucaparib alone) 125% | viability ([19]; at 0.000305 µM, OCI-C5x cells, without rucaparib) 114% | viability ([19]; at 0.000305 µM, OCI-P5x cells, with rucaparib 20 µM, 100% = cells with rucaparib alone) 108% | viability ([19]; at 0.000305 µM, OCI-P5x cells, without rucaparib) 129% | viability ([19]; at 0.00122 µM, OCI-C5x cells, with rucaparib 10 µM, 100% = cells with rucaparib alone) 128% | viability ([19]; at 0.00122 µM, OCI-C5x cells, without rucaparib) 121% | viability ([19]; at 0.00122 µM, OCI-P5x cells, with rucaparib 20 µM, 100% = cells with rucaparib alone) 115% | viability ([19]; at 0.00122 µM, OCI-P5x cells, without rucaparib) 115% | viability ([19]; at 0.00488 µM, OCI-C5x cells, with rucaparib 10 µM, 100% = cells with rucaparib alone) 115% | viability ([19]; at 0.00488 µM, OCI-C5x cells, without rucaparib) 125% | viability ([19]; at 0.00488 µM, OCI-P5x cells, with rucaparib 20 µM, 100% = cells with rucaparib alone) 108% | viability ([19]; at 0.00488 µM, OCI-P5x cells, without rucaparib) 117% | viability ([19]; at 0.0195 µM, OCI-C5x cells, with rucaparib 10 µM, 100% = cells with rucaparib alone) 114% | viability ([19]; at 0.0195 µM, OCI-C5x cells, without rucaparib) 113% | viability ([19]; at 0.0195 µM, OCI-P5x cells, with rucaparib 20 µM, 100% = cells with rucaparib alone) 107% | viability ([19]; at 0.0195 µM, OCI-P5x cells, without rucaparib) 113% | viability ([19]; at 0.0781 µM, OCI-C5x cells, with rucaparib 10 µM, 100% = cells with rucaparib alone) 134% | viability ([19]; at 0.0781 µM, OCI-C5x cells, without rucaparib) 117% | viability ([19]; at 0.0781 µM, OCI-P5x cells, with rucaparib 20 µM, 100% = cells with rucaparib alone) 103% | viability ([19]; at 0.0781 µM, OCI-P5x cells, without rucaparib) 117% | viability ([19]; at 0.313 µM, OCI-C5x cells, with rucaparib 10 µM, 100% = cells with rucaparib alone) 133% | viability ([19]; at 0.313 µM, OCI-C5x cells, without rucaparib) 112% | viability ([19]; at 0.313 µM, OCI-P5x cells, with rucaparib 20 µM, 100% = cells with rucaparib alone) 101% | viability ([19]; at 0.313 µM, OCI-P5x cells, without rucaparib) 112% | viability ([19]; at 1.25 µM, OCI-C5x cells, with rucaparib 10 µM, 100% = cells with rucaparib alone) 129% | viability ([19]; at 1.25 µM, OCI-C5x cells, without rucaparib) 128% | viability ([19]; at 1.25 µM, OCI-P5x cells, without rucaparib) 104% | viability ([19]; at 5 µM, OCI-C5x cells, with rucaparib 10 µM, 100% = cells with rucaparib alone) 223% | viability ([19]; at 5 µM, OCI-C5x cells, without rucaparib) 172% | remaining NAD [14] 10 nM | luciferase signal [15] 32 AU | inhibition ([20]; at 0.5 µM) -42.7% and -3.92% | log fold change Tl+ flux [16] -0.0314 | log fold change Tl+ flux [17] -0.0124 | log fold change Tl+ flux [18] -0.0543
-14.5% and -8.95%: inhibition ([20]; measured here: 5 uM single agent, at 5 µM)

NS(=O)(=O)c1cc2c(cc1Cl)NC=NS2(=O)=O
0.39: normalised cell number [11, 21]
0.72 and -0.309: z-score [13, 28]
inactive: nuclear beta-catenin stimulation ([1]; at 10 µM) -0.3% | insulin secretion stimulation [2] -0.7% | viability decrease [3] -4.3% | tube area decrease [4] 3.2% | GLP1 secretion stimulation [5] 1.5% | inhibition of viability [6] -1.55% | viability decrease (inhibition) [7] 5.5% | viability decrease (inhibition) [8] -6.2% | inhibition [9] 11.5% | mean signal [10] 245 | red/green cell ratio (normalised) [11] 1.16 | z-score [13, 27] -0.0786 and 0.00114 | remaining NAD [14] 10 nM | luciferase signal [15] 52 AU | log fold change Tl+ flux [16] 0.0512 | log fold change Tl+ flux [17] 0.0165 | log fold change Tl+ flux [18] -0.00499
0.45: normalised cell number [11, 22]
3%: nuclear beta-catenin stimulation ([1]; stimulation, at 2 µM)
